Reference: PubChem BioAssay (NCI)
About 83,000 compounds went through this panel and 20% of them were active in at least one assay; those are over-represented in the sample as a whole.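 Interpretation: 100, growth as untreated; towards 0, rising growth inhibition; 0, no net growth; 0 to -100, cell death. Compounds scoring below 10 were considered active.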 A number with no mark means an inactive call. Active and inactive are the calls of the source.

Each molecule was assayed on EKVX NSCLC (assay: NCI-60 one-dose screen, 48 h (100 = growth as untreated, 0 = no growth, -100 = all killed)). Conditions: 10 µM unless noted.

| SMILES | growth |
| --- | --- |
| CCOC(=O)[C@@H](C)C[C@H](Cc1ccccc1)NC(=O)c1csc([C@@H](C[C@H](C(C)C)N(C)C(=O)[C@H](CC)NC(=O)[C@H]2CCCCN2C)OC(C)=O)n1 | 38.6% |
| CCN(CCO)C(Cc1ccccc1)c1ccccc1 (configuration not stated) | 96.5% |
| C1CCC([PH+](C2CCCCC2)C2CCCCC2[PH+](C2CCCCC2)C2CCCCC2)CC1.O=C(C1[CH-]CCCC1)C1CCCC[N-]1.[Au] (configuration not stated) | -53.2% (active) |
| Cn1cc(-c2csc(-c3cn(CCN4CCOCC4)c4ccc(F)cc34)n2)c2cccnc21 | 37.5% |
| O=[N+]([O-])c1cc(I)cc([N+](=O)[O-])c1 | 99.9% |
| O=[N+]([O-])CC(O)C(Cl)(Cl)Cl (configuration not stated) | 101% |
| N#C[S-].[Au+].c1ccc(CN2[CH-]N(Cc3ccccc3)C(c3ccccc3)=C2c2ccccc2)cc1 | 12.6% |
| CC[C@H](NC(=O)[C@H]1CCCCN1C)C(=O)N(C)[C@H](C[C@@H](OC(C)=O)c1nc(C(=O)N[C@@H](Cc2ccccc2)C[C@H](C)C(=O)O)cs1)C(C)C | 40.6% |
| CC(=O)O[C@H](C[C@H](C(C)C)N(C)C(=O)[C@@H](NC(=O)[C@H]1CCCCN1C)C(C)C)c1cccc(C(=O)N[C@@H](Cc2ccccc2)C[C@H](C)C(=O)O)n1 | 37.3% |
| [Cl][Hg][c]1cc[c]([Hg][Cl])o1 | 20.5% |
| Clc1ccc(N2COOC3(OOC2)C2CC4CC(C2)CC3C4)cc1 | 64.2% |
| COC(=O)[C@@H](C)C[C@H](Cc1ccccc1)NC(=O)c1nc([C@@H](C[C@H](C(C)C)N(C)C(=O)[C@@H](NC(=O)[C@H]2CCCCN2C)C(C)C)OC(C)=O)sc1C | 33.9% |
| CC(C)(N)Cc1ccccc1 | 99.1% |
| CC1=C(CCCOC(=O)CN)C2=C(C)C3(CC3)[C@@](C)(O)C(=O)C2=C1 | 95.8% |
| COC(=O)[C@@H](C)C[C@H](Cc1ccccc1)NC(=O)c1csc(CC[C@H](C(C)C)N(C)C(=O)[C@@H](NC(=O)[C@H]2CCCCN2C)C(C)C)n1 | 40.8% |
| COC(=O)[C@H](C[C@H](Cc1ccccc1)NC(=O)c1csc([C@@H](C[C@H](C(C)C)N(C)C(=O)[C@@H](NC(=O)[C@H]2CCCCN2C)C(C)C)OC(C)=O)n1)NC(=O)OCc1ccccc1 | 54.7% [8.5 µM] |
| [Au+].[N-]=C=O.c1ccc(CN2[CH-]N(Cc3ccccc3)C(c3ccccc3)=C2c2ccccc2)cc1 | 86.7% |
| CNCc1cccnc1 | 114% |
| CC(=O)O[C@H](C[C@H](C(C)C)N(C)C(=O)[C@@H](NC(=O)[C@H]1CCCCN1C)C(C)(C)C)c1nc(C(=O)N[C@@H](Cc2ccccc2)C[C@H](C)C(=O)O)cs1 | 39.7% |

| SMILES | growth |
| --- | --- |
| C[C@@H]1O[C@@H](O[C@H]2C[C@@H](O)[C@]3(CO)C4C(CC[C@]3(O)C2)[C@@]2(O)CC[C@H](C3=CC(=O)OC3)[C@@]2(C)C[C@H]4O)[C@H](O)[C@H](O)[C@H]1O (some centres not stated) | -74.3% (active) |
| Nc1ccc(Cl)cc1 | 95.7% |
| Fc1cccc(NCOOC2(OOCNc3cccc(F)c3)CCCCC2)c1 | 93.8% |
| COC(=O)[C@@H](NC(=O)c1cn(CCC2CCCCC2)c2ccccc12)C(C)(C)C | 58.6% |
| CCOc1ccccc1C(=O)OCC(Cl)(Cl)Cl | 109% |
| CCOP(=O)(Cc1ccc(C#N)cc1)OCC | 105% |
| N#CCCNc1ccccc1 | 98% |
| C[C@]12CC[C@H]3[C@@H](CC[C@]4(O)C[C@@H](O[C@@H]5O[C@H](CO)[C@@H](O[C@@H]6OC[C@@H](O)[C@H](O)[C@H]6O)[C@H](O)[C@H]5O)CC[C@]34C=O)[C@@]1(O)CC[C@@H]2C1=CC(=O)OC1 | -59.9% (active) |
| O=P(N1CC1)(N1CC1)N1CCc2ccccc21 | 119% |
| COc1cc([C@@H]2c3cc4c(cc3[C@H](OC(C)=O)[C@H]3COC(=O)[C@H]23)OCO4)cc(OC)c1OC | 38.3% |
| COC(=O)[C@@H](C)C[C@H](Cc1ccc(F)cc1)NC(=O)c1csc([C@@H](C[C@H](C(C)C)N(C)C(=O)[C@@H](NC(=O)[C@H]2CCCCN2C)C(C)C)OC(C)=O)n1 | 48.7% |
| N#C[Se]CCN1C(=O)c2ccccc2C1=O | 33.8% |
| O=[N+]([O-])c1c(Br)sc(Br)c1[N+](=O)[O-] | 72.5% |
| CN1C(=O)C(=Cc2cn(CCCCCCn3c4ccccc4c(=O)c4ccccc43)c3ccccc23)C(=O)N(C)C1=O | 96.2% |
| CCCCCCCC[n+]1ccc2ccccc2c1 | 75.3% |
| COC(=O)C12CC(NC(=O)c3csc([C@@H](C[C@H](C(C)C)N(C)C(=O)[C@@H](NC(=O)[C@H]4CCCCN4C)C4CC4)OC(C)=O)n3)(C1)C2 | 59.8% |
| Cn1cc(-c2csc(-c3cn(CCCCN4CCCCC4)c4ccccc34)n2)c2cccnc21 | 69.9% |
| CC1(C)N=C(N)N=C(N)N1c1ccc(CCC(=O)Nc2ccc(S(=O)(=O)F)cc2)c(Cl)c1 | 55.1% |
